{
  "source": "PubChem BioAssay (EPA / NIEHS)",
  "note": "Calls of active or inactive are those of the source. The calls were made as follows: active = hit-call score of the fitted dose curve at least 0.9, where 1 is the maximum; inactive = score below 0.9.",
  "data": [
    {"assay": "ATG_FoxO_CIS: Attagene CIS-FACTORIAL HepG2 Assay for human Forkhead box O (FoxO) (AID 2282943)", "settings": "HepG2 Attagene cis-reporter, FoxO element, mRNA; actives raise or lower the signal", "method": "ATG_CIS is a cell-based, multiplexed-readout assay that uses HepG2, a human liver cell line, with measurements taken at 24 hours after chemical dosing in a 24-well plate.ATG_FoxO_CIS is one of 52 assay component(s) measured or calculated from the ATG_CIS assay. It is designed to make measurements of mRNA induction, a form of inducible reporter, as detected with fluorescence intensity signals by Reverse transcription polymerase chain reaction (RT-PCR) and Capillary electrophoresis technology.Data from the assay component ATG_FoxO_CIS was analyzed into 1 assay endpoint. This assay endpoint, ATG_FoxO_CIS, was analyzed with bidirectional fitting relative to DMSO as the negative control and baseline of activity. Using a type of inducible reporter, measures of mRNA for gain or loss-of-signal activity can be used to understand the reporter gene at the transcription factor-level as they relate to the gene FOXO1 and FOXO3. Furthermore, this assay endpoint can be referred to as a primary readout, because this assay has produced multiple assay endpoints where this one serves a reporter gene function. To generalize the intended target to other relatable targets, this assay endpoint is annotated to the dna binding intended target family, where the subfamily is forkhead box protein.\nHuman liver HepG2 cells are transiently transfected with multiple reporter transcription units (MRTUs) in 6-well plates using FuGene 6 reagent (Roche; 3 ml FuGene/1 mg DNA). The MRTU constructs are regulated by a cis-regulating element (promoter). […] A major difference between the CIS and TRANS system is that in CIS activities of endogenous TFs are measured, whereas the TRANS assay evaluates changes in activities of exogenous, chimeric NR-Gal4 proteins. […] At the end of 24 hour incubation, total RNA was isolated using TriZol reagent (Invitrogen). The isolated RNA is then reverse-transcribed using oligo(dT) primer and Mo-MLV reverse transcriptase (Invitrogen) with DNAse I (Ambion) treatment for 30 min. The one-tenth of the produced cDNA was amplified by PCR using Taq DNA polymerase (Invitrogen) and two reporter sequence-specific primers. The PCR products were fluorescently labeled by primer extension with 6-arboxyfluorescein (6-FAM) 5'-labeled reporter sequence-specific primer (2 min at 95 C, 20 s at 68 C and 10 min at 72 C) and these products were digested with 5U of HpaI (New England Biolabs) for 2h at 37 C. The fragments were purified using Qiaquick PCR columns (Qiagen), analyzed on an ABI 3130xL genetic analyzer (Applied Biosystems) with peak positions identified by using a set of X-rhodamine (ROX)-labeled MapMarker1000 molecular weight standards (BioVentures). The raw capillary electrophoresis data was processed using Attagraph software (Attagene).", "values": [
      {"smiles": "OCC(F)(F)C(F)(F)C(F)(F)C(F)(F)C(F)(F)C(F)(F)C(F)(F)C(F)(F)C(F)(F)C(F)(F)C(F)(F)F", "outcome": "inactive"},
      {"smiles": "C/C=C/C(=O)C1=C(C)CCCC1(C)C", "AC50": "138 µM (active)"},
      {"smiles": "CCO[Si](C)(C)OCC", "outcome": "inactive"},
      {"smiles": "COC(O)c1ccccc1", "note": "(stereo not given)", "outcome": "inactive"},
      {"smiles": "O=C1OC(=O)C(F)(F)C1(F)F", "outcome": "inactive"},
      {"smiles": "CCOC=C(C(=O)OCC)C(=O)OCC", "outcome": "inactive"},
      {"smiles": "CN(Cc1cnc2nc(N)nc(N)c2n1)c1ccc(C(=O)N[C@@H](CCC(=O)O)C(=O)O)cc1", "outcome": "inactive"},
      {"smiles": "Cc1cncc(C)c1", "outcome": "inactive"},
      {"smiles": "CN(C)c1ccc(C(=C2C=CC(=[N+](C)C)C=C2)c2ccccc2)cc1", "outcome": "inactive"},
      {"smiles": "CC1=CC(=O)c2ccccc2C1=O", "outcome": "inactive"},
      {"smiles": "CCc1ccccc1O", "outcome": "inactive"},
      {"smiles": "O=C(C=C(O)C(F)(F)F)C(F)(F)F", "outcome": "inactive"},
      {"smiles": "CS(=O)(=O)c1ccc([C@@H](CC2CCCC2)C(=O)Nc2cnccn2)cc1Cl", "AC50": "152 µM (active)"},
      {"smiles": "FCOC(C(F)(F)F)C(F)(F)F", "outcome": "inactive"},
      {"smiles": "Cc1ccc(C(=O)c2ccccc2)cc1", "outcome": "inactive"},
      {"smiles": "C=CC(=O)OCCC(F)(F)C(F)(F)C(F)(F)C(F)(F)C(F)(F)C(F)(F)C(F)(F)C(F)(F)F", "outcome": "inactive"},
      {"smiles": "CCCCCCCCCCCC[N+](C)(C)Cc1ccccc1", "outcome": "inactive"},
      {"smiles": "CC(C)C=O", "outcome": "inactive"},
      {"smiles": "NNC(=O)CCCCC(=O)NN", "outcome": "inactive"},
      {"smiles": "CCCCCCCCCC=CCC1CC(=O)OC1=O", "note": "(stereo not given)", "outcome": "inactive"},
      {"smiles": "C[C@]12CC[C@@H]3c4ccc(O)cc4CC[C@H]3[C@@H]1C[C@@H](O)[C@@H]2O", "outcome": "inactive"},
      {"smiles": "Cn1sccc1=O", "outcome": "inactive"},
      {"smiles": "O=C1OC(=O)c2cc(-c3ccc4c(c3)C(=O)OC4=O)ccc21", "outcome": "inactive"},
      {"smiles": "CC(=O)Nc1ccc(S(N)(=O)=O)cc1", "outcome": "inactive"},
      {"smiles": "O=P(O)(O)CCC(F)(F)C(F)(F)C(F)(F)C(F)(F)C(F)(F)C(F)(F)C(F)(F)C(F)(F)F", "outcome": "inactive"},
      {"smiles": "CCOCCOCC", "outcome": "inactive"},
      {"smiles": "CC(C)(C)c1ccc(CCC=O)cc1", "outcome": "inactive"},
      {"smiles": "C=CC(C)(CCC=C(C)C)OC(C)=O", "note": "(stereo not given)", "outcome": "inactive"},
      {"smiles": "O=C(c1cc(O)c(O)c(O)c1)c1ccc(O)c(O)c1O", "outcome": "inactive"},
      {"smiles": "O=C(F)C(F)(F)C(F)(F)C(F)(F)C(F)F", "outcome": "inactive"},
      {"smiles": "Oc1c(Cl)ccc(Cl)c1Cl", "outcome": "inactive"},
      {"smiles": "CCCCCCc1ccc(N)cc1", "outcome": "inactive"},
      {"smiles": "O=C1c2ccccc2C(=O)c2c(O)c(O)cc(O)c21", "outcome": "inactive"},
      {"smiles": "Clc1ccc(Nc2nnc(Cc3ccncc3)c3ccccc23)cc1", "outcome": "inactive"},
      {"smiles": "COc1ccccc1NC(=O)c1cc2ccccc2cc1O", "AC50": "100 µM (active)"},
      {"smiles": "Cc1ccc2ccc3ccc(C)cc3c2c1", "outcome": "inactive"},
      {"smiles": "O=C1c2ccc(O)c(O)c2C(=O)c2c(O)ccc(O)c21", "outcome": "inactive"},
      {"smiles": "CCC(=O)C=Cc1ccc(OC)cc1", "outcome": "inactive"},
      {"smiles": "CC1CCC(CO)CC1", "note": "(stereo not given)", "outcome": "inactive"},
      {"smiles": "CC(C)c1c(C(=O)Nc2ccccc2)c(-c2ccccc2)c(-c2ccc(F)cc2)n1CC[C@@H](O)C[C@@H](O)CC(=O)O", "outcome": "inactive"}
    ]}
  ]
}
